Shown are actives, neighbours in structure and some others; about 1.6% of the full set was active somewhere.
KCNQ2 enhance – potentiators of rat KCNQ2 potassium channel. Potassium voltage-gated channel subfamily KQT member 2 (Rattus norvegicus), O88943. CHO-K1 KCNQ2, FluxOR thallium flux fluorescence; hits give high values. 310,000 compounds, 0.54% hits. AID 2239, 2010. B-score at 10 µM;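 active means fluorescence ratio B-score at least 3 SD of library B-scores, with initial fluorescence B-score within 3 of them, cut at about 5.3 in these data; same plate scores as AID 2156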;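 further: B-score of peak minus minimum over baseline fluorescence ratio after K+ and Tl+ stimulus; positive B-score means potentiation of KCNQ2 with more thallium influx and brighter signal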
Target sequence (O88943 whole entry, looked up): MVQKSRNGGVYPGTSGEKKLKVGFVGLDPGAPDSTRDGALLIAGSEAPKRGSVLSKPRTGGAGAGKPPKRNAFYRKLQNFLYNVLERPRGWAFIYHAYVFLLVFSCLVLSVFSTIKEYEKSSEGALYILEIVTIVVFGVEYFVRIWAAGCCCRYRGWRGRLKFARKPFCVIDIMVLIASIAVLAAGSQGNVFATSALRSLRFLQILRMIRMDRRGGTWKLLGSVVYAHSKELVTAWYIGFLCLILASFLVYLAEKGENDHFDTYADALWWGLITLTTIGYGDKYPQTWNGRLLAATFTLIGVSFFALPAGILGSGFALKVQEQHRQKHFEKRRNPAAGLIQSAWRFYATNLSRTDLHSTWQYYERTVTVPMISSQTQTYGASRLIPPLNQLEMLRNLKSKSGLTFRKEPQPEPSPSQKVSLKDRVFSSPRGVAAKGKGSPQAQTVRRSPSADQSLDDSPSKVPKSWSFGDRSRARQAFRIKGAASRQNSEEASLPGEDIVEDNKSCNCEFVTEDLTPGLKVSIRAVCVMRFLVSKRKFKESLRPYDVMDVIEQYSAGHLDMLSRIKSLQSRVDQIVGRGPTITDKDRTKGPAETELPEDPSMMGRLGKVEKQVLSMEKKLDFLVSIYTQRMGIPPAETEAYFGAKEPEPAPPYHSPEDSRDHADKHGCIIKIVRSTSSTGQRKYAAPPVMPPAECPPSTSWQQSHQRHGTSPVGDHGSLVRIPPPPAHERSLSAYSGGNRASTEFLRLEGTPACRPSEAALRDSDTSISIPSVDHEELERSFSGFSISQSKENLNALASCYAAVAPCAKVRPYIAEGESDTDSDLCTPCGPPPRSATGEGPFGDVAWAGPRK
KCNQ2 inh – rat KCNQ2 potassium channel inhibitors, primary screen, cell-based, CHO-K1, FluxOR thallium flux, B-score; AID 2156, 2009; 310,000 compounds, 1.1% hits; B-score at 10 µM; 20 min; hits give low values; Potassium voltage-gated channel subfamily KQT member 2 (Rattus norvegicus), O88943;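 active means fluorescence ratio B-score at most minus 3 library SDs, with starting brightness B-score within 2 library SDs, cut at about -5.5 in these data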
An asterisk follows results filed as active; i = inactive; x = no result shown.

SMILES	KCNQ2 enhance	KCNQ2 inh
CCn1cc(C(=O)NCCCN(CC(C)C)CC(C)C)c(=O)c2cc(S(=O)(=O)N(C)C3CCCCC3)ccc21	0.44	i
CN(C(=O)c1ccc(COc2ccccc2Br)o1)c1ccccc1	-6.2	-6.2*
N#Cc1cc(-c2ccc(Cl)cc2)cnc1Sc1ccccc1	x	i
Cn1cc(C(=O)c2ccccc2)cc1-c1nc2ccccc2n1C	x	i
COc1ccc(S(=O)(=O)N(C(=O)c2ccncc2)c2ccc3oc4c(c3c2)CCCC4)cc1	-5.7	-5.7*
COc1ccc(-c2c[n+]3c4n2CCCCC4=C(c2ccccc2)C3)cc1	-6.2	-6.2*
CN(Cc1ccccc1)C(=S)NC(=O)c1ccc(-c2ccccc2)cc1	7.1*	i
CCN(CCCNC(=O)CCCN1C(=O)COc2ccc(C)cc21)c1cccc(C)c1	-6.3	-6.3*
O=C(Oc1ccccc1)c1cc2ccccc2oc1=O	x	i
COc1ccccc1NC(=O)C1CC(O)CN1C(=O)Oc1ccccc1 (configuration not stated)	x	i
COc1ccc(-c2noc(CSc3nc4ccccc4c(=O)n3-c3ccc(C)cc3)n2)cc1	-5.7	-5.7*
O=C(N/N=C/c1c[nH]c2ccccc12)c1sc2ccccc2c1Cl	x	i
COc1ccc(C)cc1NC(=O)C(=O)NNC(=O)COc1ccc(Cl)cc1	11*	i
COc1cccc(/C=C/C(=O)NCC2CCCCC2)c1	x	i
CCCC1=Nc2cc(C(=O)N3CCCC3)ccc2Sc2ccc(C)cc21	x	i
CCN(CC)C(=O)c1sc2nc(-c3cccs3)cc(-c3cccs3)c2c1N	x	i
O=C(CSc1nc2ccsc2c(=O)n1NC(=O)c1ccccc1)Nc1nccs1	x	i
CC(=O)N1c2ccc(S(=O)(=O)NCC3CCC(C(=O)NCc4ccccc4)CC3)cc2CC1C (configuration not stated)	0.03	i
CCOc1cc(/C=N/NC(=O)C(=O)NCc2ccc3c(c2)OCO3)ccc1OCC(=O)N1CCOCC1	2	i
COc1ccccc1OCC(=O)NCCSCc1cccc(Cl)c1	-6.4	-6.4*
COCCN(C(=O)CSc1nnc(-c2ccccc2F)n1N)c1c(N)n(Cc2ccccc2)c(=O)[nH]c1=O	1.1	i
Nc1ccc(S(=O)(=O)c2ccccc2)nc1	x	i
COC(=O)C1=C(C)N(c2cccc(OC)c2)C(=O)/C1=C\c1ccco1	-6.2	-6.2*
O=C(OCC(=O)N1CCC(Cc2ccccc2)CC1)c1ccccc1	0.04	i
O=C(Nc1nc(-c2ccccc2)cs1)c1ccc(N2CCOCC2)c([N+](=O)[O-])c1	-7.8	-7.8*
SMILES	KCNQ2 enhance	KCNQ2 inh
CC1(C)CC(=O)C(C(c2ccncc2)C2C(=O)CC(C)(C)CC2=O)C(=O)C1	x	i
CCn1nc(C)c(CNC(=O)CCc2nnc(Cc3c[nH]c4ccccc34)o2)c1C	0.16	i
C[C@@H](C(=O)NCCc1ccc(F)cc1)N1C(=O)N2CCc3c([nH]c4ccccc34)[C@@]2(C)C1=O	-6.3	-6.3*
CC1=C(C(=O)OC2CCCC2)C(c2ccc(C)o2)C2=C(CC(c3cccs3)CC2=O)N1 (configuration not stated)	-5.7	-5.7*
CCCN(CCC)S(=O)(=O)c1ccc(Cl)c([N+](=O)[O-])c1	x	i
Cc1onc(-c2ccccc2)c1C(=O)N1CCN(c2ccccc2F)CC1	x	i
CC(C)NC(=O)C1CCN(C2CCN(C(=O)c3cc4c(s3)CCCCC4)CC2)CC1	x	i
COc1ccc(NS(=O)(=O)c2cccs2)cc1S(=O)(=O)N1CCCCC1	1.2	i
Cc1nn(CC(C)C)c(Cl)c1C(=O)N(c1ccc(Cl)cc1F)S(C)(=O)=O	x	i
CCCC1=Nc2cc(C(=O)N3CCN(c4ccccn4)CC3)ccc2Sc2ccc(C)cc21	-5.7	-5.7*
O=C(COCCOCC(=O)N(c1ccccn1)C1CCCCC1)N(c1ccccn1)C1CCCCC1	0.07	i
CSc1ccccc1NC(=O)C(=O)c1c[nH]c2ccccc12	0.07	i
COc1ccc(N(C)S(=O)(=O)c2cccc(C(=O)NC3CCCCCC3)c2)cc1	x	i
O=C(N/N=C/c1ccccn1)c1sc2ccccc2c1Cl	14*	i
Cc1ccc(C(C)C)cc1OCC(=O)N1CCN(C(=O)c2ccco2)CC1	x	i
COc1cccc(OC)c1OCCCN1CCC(Cc2ccccc2)CC1	0.35	i
O=C(CN1C(=O)C2CCCCC2C1=O)Nc1nc2ccc(F)cc2s1 (configuration not stated)	-6.2	-6.2*
Cn1c2ccccc2c(=O)c2ccc(C#CC3(N)CCCCC3)cc21	-7.3	-7.3*
CCOC(=O)C1CCN(c2c(C(=O)c3ccccc3)cnc3ccc(CC)cc23)CC1	-7.2	-7.2*
Cc1ccc(-c2nnc(N3CCC(C)CC3)c3ccccc23)cc1	x	i
CN(C)CCN1C(=O)c2oc3ccc(Cl)cc3c(=O)c2C1c1cccc(Br)c1 (configuration not stated)	-6.3	-6.3*
CN(C)/C=C(\C#N)C(=O)N/N=C(\CC(=O)C(F)(F)F)c1ccco1	x	i
O=C(CCc1ccccc1)Nc1cc2c3c(c1)CC(=O)N3CCC2	0.57	i
O=[N+]([O-])/C(=C\Nc1ccc(F)cc1F)S(=O)(=O)c1ccccc1	x	i
CCc1nnc(NC(=O)c2cc(-c3cccnc3)nc3ccccc23)s1	1	i
SMILES	KCNQ2 enhance	KCNQ2 inh
CCC(=O)Nc1ccc(NC(=O)C23CC4CC(CC(C4)C2)C3)cn1	x	i
CC1(C)Cc2c(cnn2-c2ccccc2)C(NC(=O)CCN2CCCC2=O)C1 (configuration not stated)	1	i
C=CCSc1nc2ccccc2c(=O)n1Cc1ccccc1	-5.7	-5.7*
O=[N+]([O-])c1ccc(C2OCCO2)cc1CS(=O)(=O)c1ccccc1	3	i
CCc1nnc(NC(=O)c2cc(C)nc3ccccc23)s1	-6.3	-6.3*
CS(=O)(=O)Nc1cc2c3c(c1)CCC(=O)N3CCC2	0.11	i
O=C(NCc1ccco1)C1CCN(S(=O)(=O)c2cccc([N+](=O)[O-])c2)CC1	x	i
Cc1cnc(CN(C)Cc2c(C(=O)N3CCc4ccccc4C3)nc3ccc(Cl)cn23)[nH]1	x	i
N/C(=N\OC(=O)c1cccc2ccccc12)c1ccc(Br)cc1	-5.6	-5.6*
CCC(C(=O)OCC(=O)Nc1cccc(OC)c1)c1ccccc1 (configuration not stated)	x	i
Cc1onc(-c2ccccc2)c1C(=O)Nc1ccccc1NC(=O)c1c(-c2ccccc2)noc1C	x	i
CS(=O)(=O)c1ccccc1-c1nnc(NC(=O)Cc2ccccc2)o1	x	i
Cc1ccc(C)c(N2CCN(C(=O)Cn3cccc3)CC2)c1	1.2	i
CCOc1ccc(S(=O)(=O)N2CCCCC2)cc1NC(=O)Cc1cccs1	1.7	i

Assay outcomes deposited in PubChem BioAssay by Johns Hopkins Ion Channel Center.
